{
  "source": "PubChem BioAssay AID449762",
  "about": "(Southern Research Specialized Biocontainment Screening …, 2010)",
  "note": "Out of some 330,000 compounds screened, about 1,900 (0.58%) were called active. Another 4% or so got no clear call; they are omitted. The list is a sample of the results. Potency and affinity values are given separately. Unmarked numbers belong to inactive results. Rule as the data show it: inconclusive = inhibition above about 70% without an active follow-up result; inactive = below that.",
  "data": [
    {"test": "M. tuberculosis growth inhibition, HTS (AID 449762);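 also: bacterial growth assessed after seven days of incubation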", "details": "M. tuberculosis H37Rv growth inhibition, 7H9 media; at 25 µM; hits give high values", "units": {"inhibition": "%"}, "values": [
      {"smiles": "CCNC(=O)NC(=O)C(C)On1nnc2ccc(S(=O)(=O)N(CC)CC)cc21", "note": "(stereo not drawn)", "inhibition": -3.62},
      {"smiles": "C=CCSc1nc(N)c2c(C)c(C)sc2n1", "inhibition": -14.5},
      {"smiles": "O=c1c2c(-c3ccc(Cl)cc3)csc2ncn1/N=C/c1cccc([N+](=O)[O-])c1O", "inhibition": 3.59},
      {"smiles": "O=c1c2c(-c3ccccc3)csc2ncn1/N=C/c1cccc([N+](=O)[O-])c1O", "inhibition": 0.37},
      {"smiles": "CCOC(=O)N1CCN(c2c(NCC3CCCO3)c(=O)c2=O)CC1", "note": "(stereo not drawn)", "inhibition": 2.94},
      {"smiles": "COC(=O)c1cccc(NC(=O)CSc2nnc(C)o2)c1", "inhibition": 3.7},
      {"smiles": "Nc1ccc(CC2SC(=O)NC2=O)cc1", "note": "(stereo not drawn)", "inhibition": -2.9},
      {"smiles": "CCOc1ccc(CC2S/C(=N/c3ccccn3)NC2=O)cc1", "note": "(stereo not drawn)", "inhibition": -1.03},
      {"smiles": "CCc1c(C(=O)Nc2ccc(OC)cc2)[nH]c(C)c1C(C)=O", "inhibition": 0.65},
      {"smiles": "O=S(=O)(Nc1ncccn1)c1ccc(Cl)cc1", "inhibition": -3.71},
      {"smiles": "CCC(=O)Nc1nc2nc(-c3ccccc3)cc(=O)n2[nH]1", "inhibition": -4.67},
      {"smiles": "CCCC(=O)Nc1nc2nc(-c3ccccc3)cc(=O)n2[nH]1", "inhibition": -6.79},
      {"smiles": "Clc1cccc(Cl)c1COc1ccncc1", "inhibition": -7.66},
      {"smiles": "O=C(CNC(=O)c1ccccc1Cl)OC1CCOC1=O", "note": "(stereo not drawn)", "inhibition": 0.14},
      {"smiles": "CC(=O)c1cccc(NC(=S)NC2CC2)c1", "inhibition": -5.17},
      {"smiles": "O=C(Nc1ccc2nsnc2c1)C1CC1", "inhibition": 0.63},
      {"smiles": "CC(=O)c1cccc(NC(=S)NC2CCCCC2)c1", "inhibition": 0.31},
      {"smiles": "S=C(Nc1ccc2nsnc2c1)NC1CCCCC1", "inhibition": -5.66},
      {"smiles": "CCc1c(C)sc(NC(=O)c2cc(-c3cc(OC)ccc3OC)on2)c1C#N", "inhibition": 9.02},
      {"smiles": "CCCCCCCCNC(CO)(CO)CO", "inhibition": -13.8},
      {"smiles": "O=C(C1=C[C@H](c2ccc(Br)cc2)C[C@H](OCCCCO)O1)N1CCOCC1", "inhibition": 8.9},
      {"smiles": "CCn1cc(CNC(=O)C2CCC(=O)N(C3CCCCCC3)C2)cn1", "note": "(stereo not drawn)", "inhibition": -6.38},
      {"smiles": "COC(=O)C1=NNC(C(=O)c2ccco2)C1c1ccccc1", "note": "(stereo not drawn)", "inhibition": 4.3},
      {"smiles": "CCOC(=O)c1ccccc1NC(=O)COC(=O)C1CCCC1", "inhibition": 27.5},
      {"smiles": "CC[C@H](C)[C@@H](CNC)NC[C@@H](Cc1ccc(O)cc1)NCC(C)(C)C", "inhibition": -12.2},
      {"smiles": "CC[C@@H](C)[C@H](CN[C@H](CNC)[C@@H](C)O)NCCc1ccc(OC)cc1", "inhibition": 0.9},
      {"smiles": "CCCCN(CC)C(=O)CSc1nc2ccccc2c(=O)n1CC1COc2ccccc2O1", "note": "(stereo not drawn)", "inhibition": 15},
      {"smiles": "O=C(NCc1cccc(Cl)c1)c1cc(=O)[nH]c2ccccc12", "inhibition": -6.18},
      {"smiles": "CCOC(=O)CN(C#N)c1nc(C)cc(C)n1", "inhibition": -0.56},
      {"smiles": "COC(=O)CN(C#N)c1nc(OC)nc(N(C)C)n1", "inhibition": 9.53},
      {"smiles": "O=C(COC(=O)c1ccccc1)Nc1cc(S(=O)(=O)N2CCCCCC2)ccc1Cl", "inhibition": -13},
      {"smiles": "CCN1C(=O)[C@@H]2[C@@H](c3ccc(-c4ccc(C(C)=O)cc4)c(OC)c3)N3CCC[C@@]3(C(=O)OC)[C@@H]2C1=O", "inhibition": 18.4},
      {"smiles": "CC(=O)C[C@H](O)CC(=O)[C@H]1OC(=O)CCCCCCc2ccccc21", "inhibition": 4.94},
      {"smiles": "CC1(C)CC(=O)C2=C(C1)Nc1ccccc1[S@]2=O", "inhibition": 1.12},
      {"smiles": "COc1ccc(C2=NCCc3cc(OC)c(OC)cc32)cc1OC", "inhibition": 4.26},
      {"smiles": "OCC1(Cc2ccccc2Cl)CCN(C/C=C/c2ccccc2)CC1", "inhibition": 2.72},
      {"smiles": "COc1ccc(CC2(CO)CCN(C/C=C/c3ccccc3OC)CC2)cc1", "inhibition": 50.6},
      {"smiles": "Cc1ccc(-n2nc(CC#N)c(C#N)c2N)cc1Cl", "inhibition": -3.34},
      {"smiles": "O=Nc1c(O)[nH]c2ccc(F)cc12", "inhibition": -7.36},
      {"smiles": "Cc1ccc2[nH]c(O)c(N=O)c2c1", "inhibition": -3.5},
      {"smiles": "O=C(CSc1cccc[n+]1[O-])Nc1cccc(Oc2ccccc2)c1", "inhibition": 2.29},
      {"smiles": "O=C(C1CC(=O)N(c2ccc3c(c2)OCCO3)C1)N1CCN(Cc2ccccc2F)CC1", "note": "(stereo not drawn)", "inhibition": -2.42},
      {"smiles": "COc1cccc2sc3ccc(C#Cc4ccc(N)cc4)cc3c(=O)c12", "inhibition": 39.9},
      {"smiles": "COc1cccc2sc3ccc(C#CC4(O)CCCCC4)cc3c(=O)c12", "inhibition": 47.6},
      {"smiles": "COc1ccc(S(=O)(=O)Cc2ccc(C(=O)N3CCN(C4CCCCC4)CC3)o2)cc1", "inhibition": -3.99},
      {"smiles": "COc1ccc(NC(=O)c2ccc(CNc3c(NC4CCCCC4)c(=O)c3=O)cc2)c(OC)c1", "inhibition": -5.88},
      {"smiles": "CCOc1ccccc1NC(=O)c1ccccc1N(C)S(C)(=O)=O", "inhibition": -4.2},
      {"smiles": "COc1ccc(C2C(C#N)=C(N)N(N(C)C)C3=C2C(=O)CC(C)(C)C3)cc1OC", "note": "(stereo not drawn)", "inhibition": 7.78},
      {"smiles": "COc1ccc(C2C(C#N)=C(N)N(Nc3ccccc3)C3=C2C(=O)CC(C)(C)C3)cc1C", "note": "(stereo not drawn)", "inhibition": -5.96},
      {"smiles": "CSc1ccccc1OCc1cc(C(=O)NC(C)CCn2cccn2)no1", "note": "(stereo not drawn)", "inhibition": -15.6},
      {"smiles": "Cc1cc(C)n(C(=O)c2ccc([N+](=O)[O-])cc2N)n1", "inhibition": -4},
      {"smiles": "Cc1cc(C)n(C(=O)c2ccc([N+](=O)[O-])cc2Cl)n1", "inhibition": 5.54},
      {"smiles": "Cc1nc([N+](=O)[O-])cn1CC(=O)c1ccc(Br)cc1", "inhibition": 4.4},
      {"smiles": "CC(C)C(=O)c1cn(CC(=O)NCc2ccc3c(c2)OCO3)c2ccccc12", "inhibition": -5.3},
      {"smiles": "CC(=O)n1nc(-c2ccccc2)nc1NCc1ccc(N(C)C)cc1", "inhibition": 0.39},
      {"smiles": "CS(=O)(=O)n1nc(-c2cccnc2)nc1NCc1ccccc1", "inhibition": 0.47},
      {"smiles": "CCN(CC)CC(=O)NCC1(c2ccccc2)CCCC1", "inhibition": -3.12},
      {"smiles": "O=C(O)C1C2C=CC(C2)C1C(=O)Nc1ccc(C(=O)N2CCCCC2)cc1", "note": "(stereo not drawn)", "inhibition": 1.87},
      {"smiles": "CCOC(=O)C(=O)N=Nc1c(O)n(C)c2ccccc12", "inhibition": 1.87},
      {"smiles": "COc1cccc(N=Nc2c(=O)[nH]n3c(C)cc(C)nc23)c1", "inhibition": 0.98},
      {"smiles": "Cc1cc(C)n2[nH]c(=O)c(N=Nc3ccccc3)c2n1", "inhibition": 4.19},
      {"smiles": "Cc1c(C(=O)N2CCN(C(=O)c3ccccc3)CC2)oc2ccc(F)cc12", "inhibition": -0.86},
      {"smiles": "COc1ccc(/C=C/C(=O)c2oc3ccc(F)cc3c2C)cc1", "inhibition": 10.9},
      {"smiles": "CC(=O)c1ccc(OCC(=O)Nc2cccc(S(=O)(=O)N3CCCC3)c2)cc1", "inhibition": -6.55},
      {"smiles": "COc1cc(NC(=O)c2cccs2)c(C(=O)OCC(=O)NCc2ccccc2)cc1OC", "inhibition": -0.2},
      {"smiles": "O=C(COC(=O)c1cccs1)NCc1ccco1", "inhibition": -0.65},
      {"smiles": "COc1ccc(COC(=O)c2ccc3c(=O)n4c(nc3c2)CCC4)cc1F", "inhibition": 3.8},
      {"smiles": "COc1cccc(CN(C)C(=O)c2ccc3c(=O)n4c(nc3c2)CCC4)c1OC", "inhibition": 1.09},
      {"smiles": "C[C@H](NC(=O)C1CCN(S(=O)(=O)c2ccccc2)CC1)C(=O)NCc1ccc(Cl)cc1Cl", "inhibition": -1.33},
      {"smiles": "O/C(=C\\Sc1nnc(Cc2ccccc2)o1)c1ccc(Br)cc1", "inhibition": 8.01},
      {"smiles": "O/C(=C\\Sc1nnc(Cc2ccccc2)o1)c1ccc(F)cc1", "inhibition": 7.63},
      {"smiles": "CCC(C)(C)NC(=O)C(c1ccncc1)N(C(=O)c1sc(C)nc1C)c1ccc(C)cc1", "note": "(stereo not drawn)", "inhibition": 3.84},
      {"smiles": "COc1cc(/C=N\\NC(=O)c2ccc(Cl)cc2)ccc1Oc1ccc([N+](=O)[O-])cn1", "inhibition": -6.52},
      {"smiles": "Cc1nc2ccccc2n1CCc1ccccc1", "inhibition": -2.95},
      {"smiles": "Cc1cccc(-n2c(N)c(-c3nc4ccccc4n3C)c3nc4ccccc4nc32)c1", "inhibition": 1.57},
      {"smiles": "CNC(=O)CS(=O)(=O)CC(=O)Nc1cc(OC(C)C)c(Cl)cc1Cl", "inhibition": -5.55},
      {"smiles": "O=C(OC(C(=O)Nc1ccc(Cl)c(C(F)(F)F)c1)c1ccccc1)C1=COCCO1", "note": "(stereo not drawn)", "inhibition": 45.5},
      {"smiles": "O=C(Cc1ccccc1)Nc1nccs1", "inhibition": -6.19},
      {"smiles": "COC(=O)CCC(=O)Nc1nccs1", "inhibition": 5.49},
      {"smiles": "CCn1c(SCC(=O)Nc2nc(C)c(C)s2)nnc1-c1cccnc1", "inhibition": -1.86},
      {"smiles": "CC1=NC(C(F)(F)F)(C(F)(F)F)C(C#N)=C(C)N1", "inhibition": -4.27},
      {"smiles": "C=CCn1cccc(C(=O)Nc2ccc(SC)cc2)c1=O", "inhibition": -0.65},
      {"smiles": "O=C(c1cccc(Cl)c1)c1nn(-c2ccccc2)c(=O)cc1C(F)(F)F", "inhibition": -1.58},
      {"smiles": "O=C(c1ccccc1)c1nn(-c2ccccc2)c(=O)cc1C(F)(F)F", "inhibition": 13.9},
      {"smiles": "CCCCNC(=O)c1c(C)cc(=O)oc1C", "inhibition": -6.73},
      {"smiles": "Oc1ccccc1C1Nc2cccc3cccc(c23)N1", "inhibition": 6.02},
      {"smiles": "Clc1cccc(Cl)c1C1Nc2cccc3cccc(c23)N1", "inhibition": 14.4},
      {"smiles": "O=C(CSc1nnnn1-c1ccc(F)cc1F)Nc1ccccc1F", "inhibition": -0.25},
      {"smiles": "CC(=O)NC1=NN(C(C)=O)C(c2ccc(F)cc2)S1", "note": "(stereo not drawn)", "inhibition": -2.18},
      {"smiles": "Cc1onc(-c2ccccc2)c1C(=O)NCc1cccnc1", "inhibition": -1.76},
      {"smiles": "Cc1cc(=O)oc(C)c1C(=O)NCc1cccnc1", "inhibition": -7.02},
      {"smiles": "COc1ccc(-c2cc(C(=O)N/N=C(\\C)c3cccnc3)c3cc(C)ccc3n2)cc1OC", "inhibition": -3},
      {"smiles": "CCc1nnc(NC(=O)c2ccc(S(=O)(=O)N3CCCC3)cc2)s1", "inhibition": -0.36},
      {"smiles": "CN(C(=O)CSc1cccc[n+]1[O-])c1ccccc1", "inhibition": -7.05},
      {"smiles": "[O-][n+]1ccccc1SCc1ccccc1", "inhibition": -3.14},
      {"smiles": "O=C(O)CSc1cccc[n+]1[O-]", "inhibition": -0.1},
      {"smiles": "O=C(CSc1cccc[n+]1[O-])N1CCCCCC1", "inhibition": -7.02},
      {"smiles": "CN(C(=O)CS(=O)(=O)c1cn(CC(=O)N2CCCCC2)c2ccccc12)c1ccccc1", "inhibition": -2.32}
    ]}
  ]
}
